{"source": "PubChem BioAssay (NCATS)", "note": "Records with an inconclusive call do not appear. Active and inactive are the calls of the source. Calls follow the shape of the dose curve; as a rule, active = well fitted cell-killing curve with a large enough effect; inconclusive = small, poorly fitted or top-dose-only effect; inactive = flat fitted curve, though single readings scatter. Potency is read from the fitted curve at half-maximal effect."}
{"experiment": "Quantitative highthroughput screen to assess conditional lethalithy of NOMO1 cells grown in RPMI1640 with dialyzed fetal bovine serum (RPMI+ds) (AID 1963877); also: nearly all actives have a fitted effect of over 30% in size", "conditions": "NOMO1 in RPMI+dialyzed FBS viability, ATP luminescence, 48 h; series mostly up to 45.8 µM; viability: at the top concentration", "source_text": "Assay Provider: Jason Cantor Ph.D.\nDepartment of Biochemistry\nUniversity of Wisconsin-Madison, Madison, WI, USA\nChemical screening studies have identified drug sensitivities across hundreds of cancer cell lines but most putative therapeutics fail to translate. Discovery and development of drug candidates in models that more accurately reflect nutrient levels in human blood is a major challenge. Here we performed high-throughput screens in conventional versus Human Plasma-Like Medium (HPLM) to identify compounds that were \"missed\" when screening using the artificial culture condition. Sets of conditional anticancer compounds spanned phases of clinical development and included non-oncology drugs were assessed. […] We also traced conditional phenotypes for several chemotherapeutics to availability of HPLM-specific metabolites and confirmed others for compounds whose reported targets are encoded by nonessential genes. Our findings establish generalizable strategies for exploiting conditional lethality in HPLM to reveal therapeutic candidates and mechanisms of action in cancer cells.\nDescribed herein are the results of each viability screens against three cell lines: NOMO1 (an acute myeloid leukemia cell line); P12-Ichikawa (a T-cell acute lymphoblastic leukemia); and SEM (a B-cell ALL). Each assay was screened using 3 different cell culture media: homemade human plasma-Like medium with 10% dialyzed fetal bovine serum (HPLM+ds); RPMI1640 with 10% untreated FBS and 5mM glucose (RPMI+s); and RPMI1640 with 10% dialyzed fetal bovine serum and 5 mM glucose (RPMI+ds).\nPROTOCOL TABLE (as described by Inglese J, Shamu CE and Guy RK. 2007)\nSEQUENCE No. (e.g., 1, 2, 3, etc.); […] (e.g., Cells, Incubation, Reagent, etc.); VALUE and DESCRIPTION.\n1; Cells; 5 uL; white, solid bottom 1536-well Greiner assay plate.\n2; Compounds; 23 nL; Kalypsis pin tool (Wako USA) equipped with a 1536-well pin head to transfer to the assay plates.\n3; Incubation; 48 hours; 37C incubation.\n4; Reagent; 3 uL; CellTiter Glo (Promega).\n5; Incubation; 5 min, room temperature\n6; Detection; Luminescence, Viewlux PerkinElmer.\nNOTES (numbers refer to Sequence numbers above)\n1. Briefly, 5 ul of cell reagent was dispensed using a Multidrop Combi Dispenser. The NOMO1 and SEM cells were plated at 500 cells/well and the P12-Ichikawa line at 1000 cells/well.\n2. After seeding the cells, 23 nL of MIPE 4.1 library compounds (in DMSO) were added to each plate using a Kalypsys 1536 Pintool dispenser. Bortezomib at final concentration of […] and DMSO were added to each plate as positive and negative controls respectively. For each screen, MIPE 4.1 compounds were added over an eleven-point concentration range […] in 3-fold dilutions.\n3. Each plate was covered with a stainless steel gasketed lid to prevent evaporation and incubated for 48 hour at 37C, 95% relative humidity, and 5% CO2.\n4-5. Three microliter CellTilter-GloTM luminescent substrate mix (Promega) reagent was added to the assay plate and incubated at room temperature for 5 min.\n6. The luminescence signal was measured using a ViewLux (PerkinElmer) multiplate reader with a 2 second exposure time per plate. Data for each compound were normalized as percent viability such that measurements for DMSO and the empty well controls in each plate were defined as 100% and 0%, respectively."}
{"smiles": "CCc1c(C(=O)C(N)=O)c2c(OCC(=O)O)cccc2n1Cc1ccccc1", "viability": "109% (inactive)"}
{"smiles": "C[C@@H]1CC[C@H]2[C@@H](C)C(=O)O[C@@H]3O[C@@]4(C)CC[C@H]1[C@]32OO4", "viability": "103% (inactive)"}
{"smiles": "Clc1ccccc1C(c1ccccc1)(c1ccccc1)n1cccn1", "viability": "105% (inactive)"}
{"smiles": "CC1=C(O)C(=O)C=C2C1=CC=C1[C@@]2(C)CC[C@@]2(C)[C@@H]3C[C@](C)(C(=O)O)CC[C@]3(C)CC[C@]12C", "Potency": "2640 nM (active)"}
{"smiles": "O=S(=O)(F)Cc1ccccc1", "viability": "82.3% (inactive)"}
{"smiles": "COc1cc2cc(c1Cl)N(C)C(=O)C[C@H](OC(=O)C(C)C)[C@]1(C)O[C@H]1[C@H](C)[C@@H]1C[C@@](O)(NC(=O)O1)[C@H](OC)C=CC=C(C)C2", "viability": "9.16% (inactive)"}
{"smiles": "CNCC(O)c1ccc(O)cc1", "note": "(stereo not given)", "viability": "94.7% (inactive)"}
{"smiles": "CCCC(C)(COC(N)=O)COC(=O)NC(C)C", "note": "(stereo not given)", "viability": "106% (inactive)"}
{"smiles": "CC(C)[C@]12O[C@@H]1[C@@H]1O[C@]13[C@]1(O[C@H]1C[C@@H]1C4=C(CC[C@@]13C)C(=O)OC4)[C@H]2O", "Potency": "1.2 nM (active)"}
{"smiles": "O=[N+]([O-])c1ncc[nH]1", "viability": "108% (inactive)"}
{"smiles": "CN1CCN(c2ccc([N+](=O)[O-])c3no[n+]([O-])c23)CC1", "viability": "80.1% (inactive)"}
{"smiles": "CCCCCC[C@H]1C(=O)O[C@H](C)[C@H](NC(=O)c2cccc(NC=O)c2O)C(=O)O[C@@H](C)[C@@H]1OC(=O)CC(C)C", "viability": "78.2% (inactive)"}
{"smiles": "C[C@]12CCC(=O)C=C1CC[C@@H]1[C@H]3CC[C@](C)(O)[C@@]3(C)CC[C@@H]12", "viability": "99.7% [at 92.2 µM] (inactive)"}
{"smiles": "CC(=O)Nc1ccc(OC[C@](C)(O)C(=O)Nc2ccc([N+](=O)[O-])c(C(F)(F)F)c2)cc1", "viability": "90.7% (inactive)"}
{"smiles": "CN[C@@H]1Cc2cccc3[nH]c(=O)n(c23)C1", "viability": "97.8% (inactive)"}
{"smiles": "Cc1c(N)nc([C@H](CC(N)=O)NC[C@@H](N)C(N)=O)nc1C(=O)N[C@H](C(=O)N[C@@H](C)[C@H](O)[C@@H](C)C(=O)N[C@@H](C(=O)NCCc1nc(-c2nc(C(=O)NCCC[S+](C)C)cs2)cs1)[C@@H](C)O)C(O[C@H]1O[C@H](CO)[C@H](O)[C@@H](O)[C@@H]1O[C@H]1O[C@H](CO)[C@@H](O)[C@H](OC(N)=O)[C@H]1O)c1cnc[nH]1", "note": "(stereo not given in full)", "Potency": "2640 nM (active)"}
{"smiles": "NC1CC1c1ccccc1", "note": "(stereo not given)", "viability": "99.8% (inactive)"}
{"smiles": "CCOC(=O)c1c(C(C#N)=CN)c2ccc(Cl)c(Cl)c2n1C", "viability": "111% (inactive)"}
{"smiles": "Cc1[nH]nc2ccc(-c3cncc(OC[C@@H](N)Cc4c[nH]c5ccccc45)c3)cc12", "Potency": "743 nM (active)"}
{"smiles": "C[C@@H]1[C@H](O)[C@@H](C)C=CC=CCCC=CC=CC=CC=C[C@H](O[C@H]2O[C@@H](C)[C@H](O)[C@@H](N)[C@@H]2O)CC2O[C@](O)(C[C@@H](O)[C@H](O)CC[C@@H](O)C[C@@H](O)C[C@@H](O)CC(=O)O[C@H]1C)C[C@H](O)[C@H]2C(=O)O", "viability": "88.5% (inactive)"}
{"smiles": "Oc1ccc2c3c1O[C@H]1c4[nH]c5c(c4C[C@@]4(O)[C@@H](C2)N(CC2CC2)CC[C@]314)C[C@@]1(O)[C@H]2Cc3ccc(O)c4c3[C@@]1(CCN2CC1CC1)[C@H]5O4", "viability": "101% (inactive)"}
{"smiles": "CC1=C2C[C@@H]3[C@@H](CC=C4C[C@@H](O)CC[C@@]43C)[C@@H]2CC[C@]12O[C@H]1C[C@H](C)CN[C@H]1[C@H]2C", "viability": "85.7% (inactive)"}
{"smiles": "Fc1ccc(C(OCCN2CCN(CCCc3ccccc3)CC2)c2ccc(F)cc2)cc1", "Potency": "20900 nM (active)"}
{"smiles": "CN1C(=O)COc2c(C(=O)NC3CN4CCC3CC4)cc(Cl)cc21", "note": "(stereo not given)", "viability": "109% (inactive)"}
{"smiles": "NCC1(CC(=O)O)CCCCC1", "viability": "90.5% (inactive)"}
{"smiles": "CC(=O)N(C)c1cccc(-c2ccnc3c(C(=O)c4cccs4)cnn23)c1", "viability": "96% (inactive)"}
{"smiles": "COC1(CS(=O)c2ccccc2)CCN(CCc2c[nH]c3ccc(F)cc23)CC1", "note": "(stereo not given)", "viability": "91.9% (inactive)"}
{"smiles": "O=C(Oc1ccc([N+](=O)[O-])cc1)N1CCN(Cc2cccc(Oc3ccccc3)c2)CC1", "viability": "97.4% (inactive)"}
{"smiles": "CC(C)N[C@@H]1CCn2c(=O)[nH]c3cccc(c32)[C@@H]1O", "viability": "92.9% (inactive)"}
{"smiles": "Cn1c(CCCC(=O)O)nc2cc(N(CCCl)CCCl)ccc21", "viability": "98.7% (inactive)"}
{"smiles": "CCOc1ccccc1-n1c(C(C)N2CCN(C(=O)COc3ccc(Cl)cc3)CC2)nc2ccccc2c1=O", "note": "(stereo not given)", "Potency": "2630 nM (active)"}
{"smiles": "COc1ccc(C(=O)c2c(C)n(CCN3CCOCC3)c3ccccc23)cc1", "viability": "99.3% (inactive)"}
{"smiles": "C[C@@H]1O[C@@H](O[C@@H]2C=C3CC[C@@H]4[C@@H](CC[C@]5(C)[C@H](c6ccc(=O)oc6)CC[C@@]45O)[C@@]3(C)CC2)[C@H](O)[C@H](O)[C@H]1O", "Potency": "46.9 nM (active)"}
{"smiles": "CC(N[C@H]1C[C@H]1c1ccccc1)c1ccc2c(c1)OCCO2", "note": "(stereo not given in full)", "viability": "104% (inactive)"}
{"smiles": "COC1=C[C@@H]2[C@@H]3Cc4ccc(OC)c(O)c4[C@]2(CCN3C)CC1=O", "viability": "95.9% (inactive)"}
{"smiles": "COc1ccc2c(c1)CN(C)CC2c1ccc(Cl)c(Cl)c1", "note": "(stereo not given)", "Potency": "9350 nM (active)"}
{"smiles": "CC=C(C)C(=O)O[C@H]1C(C)=C2[C@@H]3OC(=O)[C@@](C)(O)[C@@]3(O)[C@@H](OC(=O)CCC)C[C@](C)(OC(C)=O)[C@@H]2[C@@H]1OC(=O)CCCCCCC", "Potency": "66.2 nM (active)"}
{"smiles": "C[C@@H]1C[C@@H]([C@H](O)CC2CC(=O)NC(=O)C2)C(=O)[C@@H](C)C1", "Potency": "1660 nM (active)"}
{"smiles": "CC(C)(C)c1cc(C=C(C#N)C#N)cc(Br)c1O", "viability": "92.5% (inactive)"}
{"smiles": "O=c1[nH]c2ccccc2n1CCCN1CCC(n2c(=O)[nH]c3cc(Cl)ccc32)CC1", "viability": "85.8% (inactive)"}
